According to PubChem BioAssay AID1224856 (National Center for Advancing Translational Sciences (NCATS), 2016):
Records with an inconclusive call do not appear. The source made the active and inactive calls. Calls come from the whole dose curve; as a rule, active = well fitted curve in the direction sought with a large enough effect; inconclusive = small, poorly fitted or top-dose-only effect, or another doubt; inactive = no such curve, though single readings can be large or run the other way.

test: Cell viability assay for measurement of the protective activity of small molecules against cell death caused by Zika virus infection in human astrocytes; conditions: human astrocytes ZIKV-induced death, ATP luminescence, 72 h; series mostly up to 46.1 µM; protection from virus-induced death: at the top concentration
Excerpt: National Center for Advancing Translational Sciences [NCATS] Johns Hopkins University School of Medicine Florida State University Assay Overview: Zika virus infection causes cell death in certain cell types including human neural progenitor cells (hNPCs), astrocytes, and astrocytoma cell line (SNB-19). This cell viability assay measures the ATP content (level) in human astrocytes using a luminescence readout that is proportional to viable cell numbers. Decrease in the luminescence signal after Zika virus infection indicates the cell death caused by Zika virus. Small molecule inhibitors […] the decreased luminescence signal after Zika virus infection, indicating the protective effect of that small molecule on the cell death caused by Zika virus infection. This observed protective effect of small molecules against Zika virus induced cell death may result from inhibition of virus replication or cellular response to the virus infection.
Assay Protocol Summary: The medium for astrocytes contains AM basal medium (ScienCell, Cat.# 1801), AGS (ScienCell, Cat.# 1801), 10% FBS, and 1% Pen/Strep. The ATP content assay kit (PerkinElmer, Cat.# 6016731) was used to determine cell viability. The reagent was reconstituted and prepared as described by the manufacturer. Cells were seeded in 384- or 1536-well assay plates and cultured at 37 C with 5% CO2 for 16 to 20 hours. The typical cell seeding density in the 1536-well plate assay is 350 cells/well in 3 ul medium for astrocytes in the tissue cultured treated/PDL coated plates. Compounds were added to cells and incubated for one hour before addition of ZIKV solution to cells (2 FFU/cell). After incubation at 37 C with 5% CO2 for 72 hours, the reagent mixture of the ATP content assay kit was added to each well, followed by incubation at room temperature for 10 minutes. The luminescence intensity of the assay plates was measured using a ViewLux plate reader (PerkinElmer). […] The percentage inhibitions of the decreased cell viability by small molecule inhibitors were then calculated.

| Structure (SMILES) | protection from virus-induced death | Potency |
| --- | --- | --- |
| CC(C(=O)O)c1ccc2c(c1)[nH]c1ccc(Cl)cc12 (stereo not given) | -1.5% (inactive) | – |
| Cc1nc(-c2ccc(OCC(C)C)c(C#N)c2)sc1C(=O)O | -4.48% (inactive) | – |
| CCOCCOC(=O)/C=C/c1ccc(OC)cc1 | 19% (inactive) | – |
| CC(=NNC(=S)N1CCC1)c1ccccn1 | -5.84% (inactive) | – |
| CC(C(=O)O)c1ccc(-c2ccccc2)c(F)c1 (stereo not given) | 0% (inactive) | – |
| CNC(=O)c1ccccc1Sc1ccc2c(/C=C/c3ccccn3)n[nH]c2c1 | -2.44% (inactive) | – |
| O=C(C=CC=Cc1ccc2c(c1)OCO2)N1CCCCC1 | -6.68% (inactive) | – |
| COP(=S)(OC)SCN1C(=O)c2ccccc2C1=O | -5.96% (inactive) | – |
| Cc1ccc(O)c(-n2nc3ccccc3n2)c1 | 6.64% (inactive) | – |
| COC1(CS(=O)c2ccccc2)CCN(CCc2c[nH]c3ccc(F)cc23)CC1 (stereo not given) | -3.55% (inactive) | – |
| CN(C)c1ccc(N=NS(=O)(=O)O)cc1 | -4.46% [at 88.3 µM] (inactive) | – |
| CN(C)c1cc(NC(=O)CNC(C)(C)C)c(O)c2c1C[C@@H]1C[C@H]3[C@H](N(C)C)C(=O)C(C(N)=O)=C(O)[C@@]3(O)C(=O)C1=C2O | -2.39% (inactive) | – |
| COc1ccc(C=CC(=O)Nc2ccccc2C(=O)O)cc1OC | -2.38% (inactive) | – |
| CC(C)[N+](C)(CCC(C(N)=O)(c1ccccc1)c1ccccc1)C(C)C | 2.09% (inactive) | – |
| Cc1ccc(C(=O)c2ccc(CC(=O)O)n2C)cc1 | -3.13% (inactive) | – |
| CN1CC(=O)N2C(Cc3c([nH]c4ccccc34)[C@H]2c2ccc3c(c2)OCO3)C1=O (stereo not given in full) | -5.79% (inactive) | – |
| COc1cc2nc(N3CCN(C(=O)C4CCCO4)CC3)nc(N)c2cc1OC (stereo not given) | 3.64% (inactive) | – |
| Cc1ccc([N+](=O)[O-])[c]2c1[O][Hg]2 | -10.2% (inactive) | – |
| O=C(Nc1ncc([N+](=O)[O-])s1)c1cccs1 | 2.95% (inactive) | – |
| O=C(O)c1cccc(-c2noc(-c3ccccc3F)n2)c1 | -5.89% (inactive) | – |

| Structure (SMILES) | protection from virus-induced death | Potency |
| --- | --- | --- |
| CC(O)CN1CCN(CC(=O)[O-])CCN(CC(=O)[O-])CCN(CC(=O)[O-])CC1.[Gd+3] (stereo not given) | 7.51% (inactive) | – |
| O=C(Nc1cc2cc[nH]c2cn1)c1ccccc1 | -10.3% (inactive) | – |
| CN1CC[C@@]2(C)c3cc(OC(=O)Nc4ccccc4)ccc3N(C)[C@@H]12 | 4.98% (inactive) | – |
| Cc1ccc(O)c(N=Nc2ccccc2)n1 | -7.13% (inactive) | – |
| COc1ccc(/C=C/C(=O)Nc2ccccc2C(=O)O)cc1OC | -3.37% (inactive) | – |
| CC=CC[C@@H](C)C(=O)[C@H]1C(=O)N[C@@H](C(C)C)C(=O)N(C)CC(=O)N(C)[C@@H](CC(C)C)C(=O)N[C@@H](C(C)C)C(=O)N(C)[C@@H](CC(C)C)C(=O)N[C@@H](C)C(=O)N[C@H](C)C(=O)N(C)[C@@H](CC(C)C)C(=O)N(C)[C@@H](CC(C)C)C(=O)N(C)[C@@H](C(C)C)C(=O)N1C | -4.94% (inactive) | – |
| Clc1ccccc1-c1nc(-c2ccncc2)no1 | -2.26% (inactive) | – |
| NC(=O)c1cccc2[nH]c(-c3ccc([C@H]4CCCN4)cc3F)nc12 | -8.3% (inactive) | – |
| O[C@@H](COc1cccc2ncccc12)CN1CCN(C2c3ccccc3[C@@H]3[C@H](c4ccccc42)C3(F)F)CC1 (stereo not given in full) | -6.34% (inactive) | – |
| Nc1nc2ccc([N+](=O)[O-])cc2s1 | 0.8% [at 88.3 µM] (inactive) | – |
| CCCCCNC(=O)N1CCC(CN(Cc2ccc(Cl)cc2)Cc2ccc([N+](=O)[O-])s2)C1 (stereo not given) | 0.395% (inactive) | – |
| c1ccc2[nH]c(-c3cscn3)nc2c1 | -4.09% (inactive) | – |
| Oc1ccc(/C=C/c2cc(O)cc(O)c2)cc1 | -6.36% (inactive) | – |
| CC[C@]1(O)C[C@H]2CN(CCc3c([nH]c4ccccc34)[C@@](C(=O)OC)(c3cc4c(cc3OC)N(C=O)[C@H]3[C@@](O)(C(=O)OC)[C@H](OC(C)=O)[C@]5(CC)C=CCN6CC[C@]43[C@@H]65)C2)C1 | 0.154% (inactive) | – |
| COc1ccc(-c2cc(=O)c3c(O)cc(O)cc3o2)cc1O | 1.16% (inactive) | – |
| CC(=O)Nc1ccc([C@H](C)C(=O)Nc2ncc(C(C)C)s2)cc1 | – | 4.89 µM (active) |
| CO[C@H]1C(=O)[C@]2(C)[C@@H](OC)C[C@H]3OC[C@@]3(OC(C)=O)[C@H]2[C@H](OC(=O)c2ccccc2)[C@]2(O)C[C@H](OC(=O)[C@H](O)[C@@H](NC(=O)OC(C)(C)C)c3ccccc3)C(C)=C1C2(C)C | 6.47% (inactive) | – |
| O=c1cc(-c2ccccc2)oc2cc(O)c(O)c(O)c12 | -3.19% (inactive) | – |
| CCOC1OC(=O)C[C@H]1NC(=O)[C@@H]1CCCN1C(=O)[C@@H](NC(=O)c1ccc(N)c(Cl)c1)C(C)(C)C (stereo not given in full) | 1.13% (inactive) | – |
| CC(C(=O)O)c1ccc(C(=O)c2ccccc2)s1 (stereo not given) | -0.72% (inactive) | – |
